Values joined by “and” are separate entries in the source; they are usually repeats but may differ in a detail not shown here. Identical values can stand only once. Inconclusive results are not listed. Some structures have more than one record in an assay (separate samples or runs), and their calls can disagree. Active and inactive are the calls of the source. Rule for the calls: active = hit-call score of the fitted dose curve at least 0.9, where 1 is the maximum; inconclusive = response in the unintended direction; inactive = score below 0.9.
These compounds were tested on xenobiotic metabolism (CYP1A2), CYP1A2 (gene 1544) (assay: CLD_CYP1A2_6hr: CellzDirect (CLD) Gene Expression Assay for xenobiotic metabolism (CYP1A2) at 6 hours (AID 2283663);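 for AC50: potency is for induction meaning a rise in mRNA above DMSO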).
Procedure: CLD_6hr is a cell-based, multiplexed-readout assay that uses hepatocyte, a human liver primary cell, with measurements taken at 6 hours after chemical dosing in a 96-well plate.CLD_CYP1A2_6hr is one of 16 assay component(s) measured or calculated from the CLD_6hr assay. It is designed to make measurements of mRNA induction, a form of inducible reporter, as detected with chemiluminescence signals by Quantitative Nuclease Protection Assay (qNPA) technology.Data from the assay component CLD_CYP1A2_6hr was analyzed at the endpoint, CLD_CYP1A2_6hr, in the positive analysis fitting direction relative to DMSO as the negative control and baseline of activity. Using a type of inducible reporter, gain-of-signal activity can be used to understand changes in the reporter gene as they relate to the gene CYP1A2. Furthermore, this assay endpoint can be referred to as a primary readout. To generalize the intended target to other relatable targets, this assay endpoint is annotated to the cyp intended target family, where subfamily is xenobiotic metabolism.
Human hepatocyte cultures were treated daily for two consecutive days with fresh dosing solutions containing appropriate concentrations of the 320 ToxCast chemicals (chemical identities were blinded to CellzDirect and other ToxCast collaborators), vehicle control (0.2% DMSO), and positive control inducers as summarized in Table 1. Due to the large number of treatment groups and chemicals examined, the ToxCast chemicals were divided into two groups (spanning two independent cultures of hepatocytes from separate donor preparations (Hu778: ToxCast plates 1 and 2; Hu776: ToxCast plates 3 and 4). Each preparation of human hepatocyte cultures was treated with respective vehicle control, medium only control, set of six positive controls/reference chemicals for the five hepatic receptor pathways, and a subset of eight of the ToxCast chemicals (indoxacarb, pyrithiobac-sodium, norflurazon, cyhalofop-butyl, methomyl, thiram, acetochlor, and propiconazole). These replicate data, coupled with internal replicates designed within the blinded ToxCast chemical library, provided additional data to evaluate interindividual differences between hepatocyte preparations and their potential impact on chemical profiles.Cell morphology and integrity were evaluated using phase-contrast microscopy as an indicator of hepatocyte cell health (Tyson & Green, 1987). Cultures for each treatment group (i.e., media, vehicle [0.2% DMSO], positive control inducers [multiple concentrations], and the ToxCast chemicals [multiple concentrations]) were observed and cell morphology was assessed relative to vehicle control cultures at each harvest time point (0, 6, 24, or 48 h). […] Images were evaluated at the conclusion of the study to assess changes in cell integrity and account for the effects of chemical exposure on uncharacteristic changes in concentration-dependent gene expression profiles. The results from these determinations of apparent cytotoxicity were annotated (yes/no) alongside the corresponding qNPA data for reference.At the conclusion of each treatment period, hepatocyte cultures (96-well) were washed with 1 volume of HBSS, lysed by addition of 25 ul ArrayPlate lysis buffer (HTG, Tucson, AZ), and 70 ul/well of Denaturation Oil, denatured by incubation at 95C for 10 min, and frozen at approximately -70C until analysis by nuclease protection assay (qNPA) (Roberts et al., 2007). For qNPA analysis, cell lysates were thawed at 50C for approximately 30 min, qNPA probes were added, and samples were incubated at 95C for 10 min to begin the detection process by denaturing the target RNA, dissociating the duplexes and secondary structure hybridization. At the conclusion of the hybridization period, S1 nuclease reagent was added to each sample to digest all nonprotected nucleotides at 50C for 60-90 min. […]
For COP(=S)(OC)Oc1nc(Cl)c(Cl)cc1Cl, the AC50 was 6.12 µM (active). N#Cc1cc(Br)c(O)c(Br)c1 was tested, and the outcome was “inactive”. In the case of CC1=C(C(=O)Nc2ccccc2)SCCO1, the AC50 is reported as 7.64 µM (active). In the case of COC(=O)c1ccccc1C(=O)OC, the outcome is reported as “inactive”. With COc1nc(NC(C)C)nc(NC(C)C)n1 the outcome was “inactive”. For N#CC(CCc1ccc(Cl)cc1)(Cn1cncn1)c1ccccc1 (stereo not given), the AC50 was 1.89 µM (active). In the case of C#CCOS(=O)OC1CCCCC1Oc1ccc(C(C)(C)C)cc1 (stereo not given), the AC50 is reported as 1.9 µM (active). In the case of COc1nc(C)nc(NC(=O)NS(=O)(=O)c2ccccc2CCC(F)(F)F)n1, the AC50 is reported as 2.44 µM (active) and the outcome is reported as “inactive”. In the case of CCOC(=O)CC(SP(=S)(OC)OC)C(=O)OCC (stereo not given), the AC50 is reported as 3.97 µM (active). For O=C(Nc1ccccc1)Nc1ccnc(Cl)c1, the AC50 was 8.16 µM (active). With COC(=O)C(C)Oc1ccc(Oc2ccc(Cl)cc2Cl)cc1 (stereo not given) the AC50 was 3.97 µM (active) and 4.91 µM (active) and the outcome was “inactive”. In the case of CCCN(CCC)c1c([N+](=O)[O-])cc(S(N)(=O)=O)cc1[N+](=O)[O-], the outcome is reported as “inactive”. In the case of CCCCNC(=O)n1c(NC(=O)OC)nc2ccccc21, the outcome is reported as “inactive”. For CCc1nn(C)c(C(=O)NCc2ccc(C(C)(C)C)cc2)c1Cl, the AC50 was 20 µM (active). For Fc1ccc(Oc2ccnc3cc(Cl)cc(Cl)c23)cc1, the AC50 was 5.01 µM (active). With CCOP(=S)(OCC)SCn1c(=O)oc2cc(Cl)ccc21 the outcome was “inactive”. In the case of O=C(O)COc1nc(Cl)c(Cl)cc1Cl, the outcome is reported as “inactive”. In the case of N#Cc1nn(-c2c(Cl)cc(C(F)(F)F)cc2Cl)c(N)c1S(=O)C(F)(F)F (stereo not given), the outcome is reported as “inactive”. For CCCCNC(=O)OCC#CI, the outcome was “inactive” and the AC50 was 0.591 µM (active). In the case of CC1COC(Cn2cncn2)(c2ccc(Oc3ccc(Cl)cc3)cc2Cl)O1 (stereo not given), the outcome is reported as “inactive”. In the case of COc1ccc(C(c2ccc(OC)cc2)C(Cl)(Cl)Cl)cc1, the AC50 is reported as 17.3 µM (active). In the case of C=CC1(C)OC(=O)N(c2cc(Cl)cc(Cl)c2)C1=O (stereo not given), the AC50 is reported as 0.828 µM (active). For COc1cnc(OC)n2nc(NS(=O)(=O)c3c(OCC(F)F)cccc3C(F)(F)F)nc12, the AC50 was 0.255 µM (active). With CCCCOC(=O)c1ccccc1C(=O)OCCCC the outcome was “inactive” and the AC50 was 3.87 µM (active). For CC(C)Oc1cc(-n2nc(C(C)(C)C)oc2=O)c(Cl)cc1Cl, the AC50 was 2.19 µM (active). O=C(O)c1nc(Cl)ccc1Cl was tested, and the outcome was “inactive” and the AC50 was 6.11 µM (active). Cc1ccc(-c2c(Cl)nc(C#N)n2S(=O)(=O)N(C)C)cc1 was tested, and the outcome was “inactive”. With COP(N)(=O)SC (stereo not given) the outcome was “inactive”. In the case of C=CCC1=C(C)[C@@H](OC(=O)[C@@H]2[C@@H](C=C(C)C)C2(C)C)CC1=O, the outcome is reported as “inactive”. With COc1nc(C)nc(NC(=O)NS(=O)(=O)c2ccccc2Cl)n1 the outcome was “inactive” and the AC50 was 0.00149 µM (active). With CON(C)C(=O)Nc1ccc(Cl)c(Cl)c1 the AC50 was 0.752 µM (active). In the case of CCOC(=O)C(Cl)Cc1cc(-n2nc(C)n(C(F)F)c2=O)c(F)cc1Cl (stereo not given), the outcome is reported as “inactive”. With CCNc1nc(Cl)nc(NC(C)C)n1 the AC50 was 1.62 µM (active). With CNC(=O)ON=CC(C)(C)SC the outcome was “inactive”.
